This is an account of results in PubChem BioAssay (NCI).

Assay in all cases: NCI-60 one-dose screen, 48 h (100 = growth as untreated, 0 = no growth, -100 = all killed)
Common to all, as to settings: 10 µM unless noted

Experiment [1] has as its system T-47D breast.
Experiment [2] deals with BT-549 breast.
Experiment [3] concerns SW-620 colon.
The test system of experiment [4] is MCF7 breast.
Experiment [5] concerns HCT-116 colon.
Experiment [6] concerns HCC-2998 colon.
The subject of experiment [7] is KM12 colon.
Experiment [8] has as its system MDA-MB-435 melanoma.

This is part of a sample that, as a whole, favours compounds with a hit. Of some 83,000 tested, about 20% had one in any assay.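 For each line, cells grew in 96-well plates with the test compound present at a single concentration for 48 hours.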 Unmarked numbers belong to inactive results. The source made the active and inactive calls. The calls were made as follows: active = growth percent below 10; inactive = the rest.

Take `CCOC(=O)N1C2CCC(C2)N1C(=O)OCC`: the growth in experiment [1] is 108%; in experiment [2], 101%; in experiment [3], 105%; in experiment [4] it was 90.1%; in experiment [5] it was 103%; in experiment [6], 104%. In experiment [7], the growth is 112%.
With `CCCCCCCCCCCCC1CCC(=O)O1` (stereo not given), the growth in experiment [1] is 74.1%; in experiment [2], 96.5%; in experiment [8], 98.8%; in experiment [3], 90.3%; in experiment [5], 95.2%; in experiment [6], 104%. In experiment [7], the growth was 100%.
On to `COc1ccc(-c2nc3ccccc3n3cccc23)cc1`, for which the growth in experiment [1] was 107%; in experiment [2], 95.4%; in experiment [8], 126%; in experiment [3] it was 101%; in experiment [5] it was 92%; in experiment [6], 110%. For the same molecule, the growth in experiment [7] is 99%.
Take `O=C1CCCN1C(O)CCN(Cc1ccccc1)Cc1ccc(Cl)cc1` (stereo not given): the growth is 99.6% in experiment [1]; 105% in experiment [2]; 103% in experiment [8]; 100% in experiment [3]; 96.7% in experiment [5]; 108% in experiment [6]. The growth in experiment [7] was 105%.
In the case of `CCN(CC)c1ccc(/C=N/N=C(N)N)cc1`, the growth in experiment [1] is 63.4%; in experiment [2], 51.5%; in experiment [8] it was -23% (active); in experiment [3] it was 19.3%; in experiment [5] it was 32.5%; in experiment [6], 85.5%. Further, the growth in experiment [7] was 25.2%.
As for `Nc1c(C(=O)C[C@@H](N)CO)ccc2c1C(=O)CCO2`, the growth in experiment [1] is 33.6%; in experiment [2], 41.9%; in experiment [8], 68.3%; in experiment [3], 5.93% (active); in experiment [5], 37.9%; in experiment [6] it was -5.53% (active). The growth in experiment [7] is 20.1%.
Take `CCC1N=C(N)N=C(N)N1c1ccc(Cl)cc1` (stereo not given): the growth in experiment [1] is 95.7%; in experiment [2] it was 100%; in experiment [3], 72.3%; in experiment [4], 91.3%; in experiment [5], 61.1%; in experiment [6] it was 95.4%. The growth in experiment [7] was 97.4%.
`CCN(CC)CCCC(C)Nc1c(-c2ccccc2)cnc2cc(Cl)ccc12` (stereo not given): the growth was -44.9% (active) in experiment [1]; 87.4% in experiment [2]; 70.3% in experiment [3]; 59.1% in experiment [4]; 36.2% in experiment [5]; 73.4% in experiment [6]. In experiment [7], the growth was 65.3%.
In the case of `C=C1C(=O)O[C@H]2[C@H]1CC/C(COC(=O)NCc1[nH]nc3ccccc13)=C\CC[C@@]1(C)O[C@@H]21`, the growth in experiment [1] is 37.4%; in experiment [2], 24.3%; in experiment [3] it was -28.9% (active); in experiment [4], 17.9%; in experiment [5], -80.7% (active); in experiment [6] it was 87.5%. The growth in experiment [7] is 55.8%.
With `CC(=O)O[C@@H]1CC2C(C)(C)CCCC2(C)C2=C1C(=O)C(C(C)C)=CC2=O` (stereo not given in full), the growth in experiment [1] is -7.86% (active); in experiment [2], -13% (active); in experiment [8], -28.1% (active); in experiment [3], -52.5% (active); in experiment [5], -24.4% (active); in experiment [6], -60% (active). For the same molecule, the growth in experiment [7] was -48.7% (active).
Consider `COc1ncnc2[nH]cc(CN3CCN(c4ccc(F)cc4)CC3)c12`, for which the growth in experiment [1] is 104%; in experiment [2] it was 107%; in experiment [8], 91.9%; in experiment [3], 108%; in experiment [5], 111%; in experiment [6] it was 104%. The growth in experiment [7] is 109%.
For the molecule `COc1cc(/C=C\c2cc(/C=C\c3ccc(O)c(OC)c3)n(C(=O)Nc3ccc(C(F)(F)F)cc3)n2)ccc1O`, the growth is 47.4% in experiment [1]; 19% in experiment [2]; 27.8% in experiment [8]; 18% in experiment [3]; -53.7% (active) in experiment [5]; 103% in experiment [6]. Also, in experiment [7], the growth is 41.4%.
Regarding `COc1ccc(-c2cc(C(=O)Nc3ccc(Br)cc3)nc3[nH]c(=O)sc23)cc1`, the growth in experiment [1] was -0.894% (active); in experiment [2], 47%; in experiment [8], 39.6%; in experiment [3], 57.1%; in experiment [5] it was 32.1%; in experiment [6], 36.1%. The growth in experiment [7] was 34.7%.
For the molecule `COc1cccc(/C=N\Nc2ccc([N+](=O)[O-])cn2)c1O`, the growth in experiment [1] is 30.1%; in experiment [2], 71.8%; in experiment [8] it was 54.3%; in experiment [3], 38%; in experiment [5] it was 8.72% (active); in experiment [6], 82.2%. In addition, in experiment [7], the growth is 78.4%.
With `O=c1c2cc(Br)cc(Br)c2nc(-c2ccc(Cl)cc2)n1/N=C/c1cccc(F)c1`, the growth in experiment [1] was 48.8%; in experiment [2], 74.4%; in experiment [8] it was 78.8%; in experiment [3] it was 74.7%; in experiment [5], 18.5%; in experiment [6], 84%. The growth in experiment [7] is 70.2%.
